From PubChem BioAssay (Tox21)
Records with an inconclusive call do not appear. Calls of active or inactive are those of the source. Unless noted, calls come from the whole dose curve; as a rule, active = well fitted curve in the direction sought with a large enough effect in the repeat runs; inconclusive = weak or mixed curves; inactive = no such curve, though single readings can be large; an effect the other way counts as inactive or inconclusive.

Columns and labels:
[1] = qHTS assay to identify small molecule antagonists of the vitamin D receptor (VDR) signaling pathway - cell viability counter screen (AID 743225); note: nearly all actives have a fitted effect of over 50% in size
Procedure, shortened: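 Compounds were pinned onto VDR-bla HEK 293T cells together with 1-alpha,25-dihydroxyvitamin D3 at 3 nM final. After 16 h at 37C and 5% CO2 plus the reporter readout, cell viability was measured by CellTiter-Glo luminescence (30 min, room temperature).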

[2] = qHTS assay to identify small molecule agonists of the NFkB signaling pathway (AID 1159509; active = well fitted curve in the direction sought with a large enough effect in the signal ratio in the repeat runs, not every such curve was filed as active; the % refers to the signal ratio; note: series mostly up to about 61 µM)
Procedure, shortened: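 NFkB-bla ME-180 cells with a beta-lactamase reporter under an NF-kB response element were plated overnight, treated with compounds in DMSO for 5 hr at 37 C, then loaded with FRET substrate for 1.5 hr at room temperature.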

[3] = qHTS assay to identify small molecule agonists of the NFkB signaling pathway - cell viability counter screen (AID 1159515; calls by dose curve; note: series mostly up to about 61 µM; nearly all actives have a fitted effect of over 55% in size)
Procedure, shortened: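 5 hr compound treatment of NFkB-bla ME-180 cells (2,000/well, seeded overnight beforehand), followed by reporter substrate for 1.5 hr. CellTiter-Glo added afterward; luminescence after 30 min RT.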

[4] = qHTS assay to identify small molecule agonists of the endoplasmic reticulum stress response signaling pathway (AID 1159516; active = well fitted activation curve with a large enough effect in the signal ratio in the repeat runs, not every such curve was filed as active; the % refers to the signal ratio)
Procedure, shortened: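 Reporter HeLa cells (ESRE-beta-lactamase) underwent 5 hr compound incubation at 37 C and 5% CO2 in quantitative HTS format. Detection followed 2 hr of FRET substrate loading at room temperature.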

[5] = qHTS assay to identify small molecule agonists of the endoplasmic reticulum stress response signaling pathway - cell viability counter screen (AID 1159517; calls by dose curve;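 note: HeLa cells carrying an ER stress response element beta-lactamase reporter; series mostly up to about 61 µM; nearly all actives have a fitted effect of over 50% in size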)
Procedure, shortened: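 Luminescence readout: CellTiter-Glo, 30 min RT, same wells as the ESRE-bla reporter read. HeLa ESRE-bla, 1,500 cells/well, o/n 37 C; cpd 5 hr 37 C/5% CO2.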

[6] = qHTS assay to identify small molecule antagonists of the retinoid-related orphan receptor gamma (ROR-gamma) signaling pathway - cell viability counter screen (AID 1159520); note: nearly all actives have a fitted effect of over 50% in size
Procedure, shortened: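 Tet-on ROR gamma CHO cells (1,000/well) were plated 4 hr, given compounds in DMSO for 2 hr at 37 C, then induced with 1 uM final doxycycline for 16 hr. Viability was read as ATP by CellTiter-Glo luminescence after 30 min.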

[7] = target: Nuclear receptor ROR-gamma (Homo sapiens) (UniProt P51449); assay: qHTS assay to identify small molecule antagonists of the retinoid-related orphan receptor gamma (ROR-gamma) signaling pathway (AID 1159521;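 note: CHO cells with doxycycline inducible ROR-gamma driving an RORE luciferase reporter; top concentration of the series differs between compounds; nearly all actives have a fitted effect of over 50% in size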)
Procedure, shortened: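 Test compounds were applied to Tet-on RORγ CHO cells 2 h ahead of doxycycline hyclate (1 uM final). Luciferase reporter activity was quantified by luminescence after 16 h at 37 C and 5% CO2.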

[8] = qHTS assay to identify small molecule agonists of the AP-1 signaling pathway - cell viability counter screen (AID 1159525; calls by dose curve; note: nearly all actives have a fitted effect of over 55% in size)
Procedure, shortened: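 ME-180 AP-1-bla, 2500 cells/well, Opti-MEM + 0.5% dialyzed FBS; overnight 37 °C; cpd 15-pt titration, 5 h 37 °C; CellTiter-Glo 30 min RT; luminescence read; normalised to TOAB and DMSO controls.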

[9] = qHTS assay to identify small molecule agonists of the AP-1 signaling pathway (AID 1159526; calls by dose curve)
[10] = qHTS assay to identify small molecule agonists of the RXR signaling pathway - cell viability counter screen (AID 1159529)
Procedure, shortened: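 Compounds dissolved in DMSO were pinned onto HEK 293T cells carrying a beta-lactamase reporter under RXR-alpha control and incubated 16 hr. Cytotoxicity was then quantified by CellTiter-Glo luminescence.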

[11] = qHTS assay to identify small molecule antagonists of the retinoid acid receptor (RAR) signaling pathway - cell viability counter screen (AID 1159551); note: nearly all actives have a fitted effect of over 35% in size
Procedure, shortened: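 Seed C3RL4 cells; next day add compound, then retinol to 1 uM final; incubate 6 h at 37 C; add CellTiter-Glo; read luminescence after 30 min at RT.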

[12] = qHTS assay to identify small molecule antagonists of the retinoic acid receptor (RAR) signaling pathway (AID 1159552; note: nearly all actives have a fitted effect of over 50% in size)
Procedure, shortened: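 Test chemicals and DMSO controls were pin-transferred onto C3RL4 cells a day after seeding; retinol (1 uM final) followed at once. Luminescent reporter output was quantified after 6 hr of co-incubation and 30 min with detection reagent.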

[13] = qHTS assay to identify small molecule agonists of the retinoic acid receptor (RAR) signaling pathway (AID 1159553)
Procedure, shortened: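 Activation of retinol signaling was monitored via a RARE luciferase reporter in C3RL4 cells. After 6 hr compound treatment at 37 C, detection reagent was added for 30 min at room temperature before luminescence reading.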

[14] = qHTS assay to identify small molecule antagonists of the estrogen related receptor (ERR) signaling pathway from Tox21 library - cell viability counter screen (AID 1224834); note: nearly all actives have a fitted effect of over 30% in size
Procedure, shortened: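 CellTiter-Fluor fluorescence measured; ERR cells; 17.5 h compound incubation at 37 C; 30 min reagent step.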

[15] = target: Luciferin 4-monooxygenase (Photinus pyralis) (UniProt P08659); assay: qHTS assay to identify small molecule inhibitors of firefly luciferase (AID 1224835); note: series mostly up to about 120 µM; nearly all actives have a fitted effect of over 25% in size
Chain of Luciferin 4-monooxygenase (Photinus pyralis) (P08659 whole entry, looked up): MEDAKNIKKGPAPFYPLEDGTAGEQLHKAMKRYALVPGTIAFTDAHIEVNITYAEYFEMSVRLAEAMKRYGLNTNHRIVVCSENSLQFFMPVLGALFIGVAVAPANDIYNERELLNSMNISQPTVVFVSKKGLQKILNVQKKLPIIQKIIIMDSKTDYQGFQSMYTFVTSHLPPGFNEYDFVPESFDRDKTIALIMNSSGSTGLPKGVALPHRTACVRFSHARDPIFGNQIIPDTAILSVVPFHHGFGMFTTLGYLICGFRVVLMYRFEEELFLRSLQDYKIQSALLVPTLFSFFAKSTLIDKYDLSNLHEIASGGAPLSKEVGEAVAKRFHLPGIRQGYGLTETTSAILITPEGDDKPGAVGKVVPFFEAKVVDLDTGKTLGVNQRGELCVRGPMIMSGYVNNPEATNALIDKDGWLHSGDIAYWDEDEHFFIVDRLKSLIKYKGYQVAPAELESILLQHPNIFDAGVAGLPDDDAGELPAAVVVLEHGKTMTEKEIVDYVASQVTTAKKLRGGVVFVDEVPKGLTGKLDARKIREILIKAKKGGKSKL
Procedure, shortened: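 Quantitative HTS format; KM concentrations of both substrates. Purified P. pyralis FLuc activity quantified from luminescence images.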

[16] = qHTS assay to identify small molecule agonists of the constitutive androstane receptor (CAR) signaling pathway - cell viability counter screen (AID 1224836); note: series mostly up to about 92 µM; nearly all actives have a fitted effect of over 45% in size
Procedure, shortened: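 23 h treatment, 37 C, 5% CO2. Cell line: HepG2 stably expressing hCAR with a CYP2B6-2.2kb construct. Co-treatment: PK11195, 0.75 uM final. Read-out: CellTiter-Fluor fluorescence intensity.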

[17] = qHTS assay to identify small molecule antagonists of the constitutive androstane receptor (CAR) signaling pathway - cell viability counter screen (AID 1224837); note: series mostly up to about 92 µM; nearly all actives have a fitted effect of over 45% in size
Procedure, shortened: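 Using CellTiter-Fluor, viability is scored in HepG2 cells stably carrying hCAR and a 2.2kb CYP2B6 reporter after 23 hr compound exposure across 15 concentrations, with CITCO present at 50 nM.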

[18] = target: Nuclear receptor subfamily 1 group I member 3 (Homo sapiens) (UniProt Q14994); assay: qHTS assay to identify small molecule antagonists of the constitutive androstane receptor (CAR) signaling pathway (AID 1224838);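 note: HepG2 cells stably expressing hCAR with CYP2B6 luciferase reporter stimulated by CITCO; nearly all actives have a fitted effect of over 40% in size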
Chain of Nuclear receptor subfamily 1 group I member 3 (Homo sapiens) (Q14994 whole entry, looked up): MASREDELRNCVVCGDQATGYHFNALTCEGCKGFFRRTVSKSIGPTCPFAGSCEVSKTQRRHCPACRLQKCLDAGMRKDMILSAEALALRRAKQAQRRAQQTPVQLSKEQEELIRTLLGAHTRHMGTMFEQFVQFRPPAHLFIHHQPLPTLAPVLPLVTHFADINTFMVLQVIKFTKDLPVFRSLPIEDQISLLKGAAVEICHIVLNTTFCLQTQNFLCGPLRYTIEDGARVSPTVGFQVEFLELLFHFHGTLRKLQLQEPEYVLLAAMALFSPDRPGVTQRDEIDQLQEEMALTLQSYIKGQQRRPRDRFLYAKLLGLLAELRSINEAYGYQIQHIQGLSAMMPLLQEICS
Procedure, shortened: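 Reporter luminescence was quantified after 24 h exposure of hCAR/CYP2B6-2.2kb double-stable HepG2 cells to compounds at 15 concentrations in the presence of 50 nM CITCO final.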

[19] = target: Nuclear receptor subfamily 1 group I member 3 (Homo sapiens) (UniProt Q14994); assay: qHTS assay to identify small molecule agonists of the constitutive androstane receptor (CAR) signaling pathway (AID 1224839);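 note: HepG2 cells stably carrying human CAR and a CYP2B6 luciferase reporter; series mostly up to about 92 µM; nearly all actives have a fitted effect of over 15% in size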
Procedure, shortened: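 Compounds tested at 15 concentrations on HepG2 cells stably harbouring hCAR and CYP2B6-2.2kb reporter constructs, co-treated with PK11195 (0.75 uM final), 24 h at 37 C; luminescent reporter signal quantified.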

[20] = target: Retinoic acid receptor RXR-alpha (Homo sapiens) (UniProt P19793); assay: qHTS assay to identify small molecule agonists of the RXR signaling pathway (AID 1159527; calls by dose curve; note: nearly all actives have a fitted effect of over 35% in size)
Chain of Retinoic acid receptor RXR-alpha (Homo sapiens) (P19793 whole entry, looked up): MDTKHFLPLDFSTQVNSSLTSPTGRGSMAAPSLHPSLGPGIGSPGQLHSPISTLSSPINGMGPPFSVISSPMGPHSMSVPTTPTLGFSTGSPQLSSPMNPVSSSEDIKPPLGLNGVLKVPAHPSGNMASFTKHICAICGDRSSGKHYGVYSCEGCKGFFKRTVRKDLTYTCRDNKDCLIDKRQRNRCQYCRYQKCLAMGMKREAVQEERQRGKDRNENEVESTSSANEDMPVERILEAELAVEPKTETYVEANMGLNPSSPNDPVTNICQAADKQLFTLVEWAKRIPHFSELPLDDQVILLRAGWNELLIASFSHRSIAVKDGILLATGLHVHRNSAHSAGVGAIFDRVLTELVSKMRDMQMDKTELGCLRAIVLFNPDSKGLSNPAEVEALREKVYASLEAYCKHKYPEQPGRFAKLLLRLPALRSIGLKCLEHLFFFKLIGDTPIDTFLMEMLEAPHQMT
Procedure, shortened: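 Using 9-cis retinoic acid as the reference agonist, chemicals were tested in HEK 293T cells […] for 16 hr; substrate loading lasted 2 hr at room temperature.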

Measured: Potency

CC1=C(C(=O)O)N2C(=O)[C@@H](NC(=O)[C@H](N)c3ccccc3)[C@H]2SC1
not listed: [20]
inactive: all other assays above

CCN(CC)CCN
not listed: [1] | [8] | [19]
inactive: all other assays above

Cc1c(N)cccc1Cl
not listed: [19]
inactive: all other assays above

OCC1(CO)COCOC1
not listed: [16]
inactive: all other assays above

CC12CCC(C1)C(C)(C)C2O (stereo unspecified)
not listed: [16]
inactive: all other assays above

C=CCCCC
not listed: [16]
inactive: all other assays above

CC(Oc1cc(Cl)ccc1Cl)C(=O)O (stereo unspecified)
not listed: [16]
inactive: all other assays above
